Sampled rows, rich in hits. Any-hit rate of the full collection: about 3.8%.
GCN5L2 inh – GCN5L2 (KAT2A) acetyltransferase inhibition; AID 504327; 0.21% of 390,000 active; Q92830; GCN5L2 HAT assay, ThioGlo1 CoA-SH fluorescence; Potency, µM (doses to about 58.9 µM), hits mostly inhibitors
Target sequence (Q92830 whole entry, looked up): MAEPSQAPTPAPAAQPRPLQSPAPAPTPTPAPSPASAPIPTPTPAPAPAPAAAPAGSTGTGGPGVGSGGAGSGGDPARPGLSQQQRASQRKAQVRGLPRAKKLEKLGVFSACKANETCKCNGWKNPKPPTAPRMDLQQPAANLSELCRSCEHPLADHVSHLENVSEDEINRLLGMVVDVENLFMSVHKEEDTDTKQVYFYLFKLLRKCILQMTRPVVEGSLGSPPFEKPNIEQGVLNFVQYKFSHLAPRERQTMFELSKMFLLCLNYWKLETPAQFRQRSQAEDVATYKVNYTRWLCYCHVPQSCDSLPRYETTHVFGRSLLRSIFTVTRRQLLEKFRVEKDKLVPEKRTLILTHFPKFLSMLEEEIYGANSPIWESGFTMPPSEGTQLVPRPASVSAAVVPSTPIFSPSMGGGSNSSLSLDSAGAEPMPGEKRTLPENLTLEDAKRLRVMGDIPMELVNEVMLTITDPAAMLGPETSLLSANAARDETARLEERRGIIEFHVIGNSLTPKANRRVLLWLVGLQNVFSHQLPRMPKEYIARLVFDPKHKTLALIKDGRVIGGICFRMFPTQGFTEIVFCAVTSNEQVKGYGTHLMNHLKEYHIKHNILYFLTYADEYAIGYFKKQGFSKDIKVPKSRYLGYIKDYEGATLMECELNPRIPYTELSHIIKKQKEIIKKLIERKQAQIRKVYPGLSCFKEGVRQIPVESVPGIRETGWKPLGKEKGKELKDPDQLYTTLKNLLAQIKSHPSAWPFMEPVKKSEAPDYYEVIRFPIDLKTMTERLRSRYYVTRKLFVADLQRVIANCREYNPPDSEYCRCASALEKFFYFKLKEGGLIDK
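Enzyme at 20nM final was mixed with library compounds for 15 min at room temperature. Peptide H3(1-25) at 75uM, acetyl-CoA at 70uM and ThioGlo1 at 50uM were then added. Plates were read immediately and after 20 min (Ex340nm/Em540nm).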
TrxR1 substrate – substrates of rat thioredoxin reductase 1; Potency, µM (doses to about 114 µM); O89049; 0.01% of 390,000 active; purified TrxR1 substrate turnover, NADPH consumption readout; also: nearly all actives have a fitted effect of over 50% in size
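Rat TrxR1, dispensed at 90 nM, was prereduced with 400 uM NADPH (final) for 5 min at ~22 deg C, then incubated with compound 15 min before 400 uM selenite. A first-read NADPH fluorescence drop versus no-compound background flagged substrates.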
rTrxR1 inhibitor – blocks rat thioredoxin reductase 1; recombinant rTrxR1, NADPH fluorescence consumption, selenite substrate; 1% of 390,000 active; O89049; Potency, µM (highest dose often 114 µM), actives largely listed as inhibitors; AID 588453; also: nearly all actives have a fitted effect of over 65% in size
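Rat TrxR1 (90 nM in the dispensed reagent) was pre-reduced with 400 uM NADPH for 5 min at room temperature, then incubated with compound for 15 min. After 400 uM selenite was added, NADPH fluorescence (Ex 340/Em 450 nm) was followed for 8 min.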
GLS inhibitor – glutaminase GLS (human) inhibition. GLS enzymatic activity, qHTS titration. Potency, µM (highest dose often 45.5 µM), actives largely listed as inhibitors. O94925. AID 624170. 0.21% of 410,000 active
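Coupled fluorescence readout: glutamate oxidase/HRP/Amplex Red detect glutamate formed by hKGA from L-glutamine (1 mM solution added). Buffer 45 mM KH2PO4 pH 8.2, 0.02% Tween-20; reads at t0 and 30 min RT.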
Sfp PPTase inh – blocks B. subtilis Sfp PPTase activity | Q9F4F7 | Biochemical Sfp PPTase activity, qHTS | Potency, µM, actives largely listed as inhibitors | 3.5% of 310,000 active | AID 1490;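 also: the enzyme is Sfp with the accession as filed and its product quenches rhodamine fluorescence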
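Fluorescence-quenching assay with 15 nM Sfp, 5 uM rhodamine-CoA and 12.5 uM BHQ-2-labelled ybbR peptide in pH 7.6 Hepes/MgCl2 buffer. Enzyme was pre-incubated with compound for 15 min at room temperature. Rate was taken from the 30-min fluorescence change (525/598 nm).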
VDR inh – inhibitors of human vitamin D receptor | VDR-SRC2-3 peptide fluorescence polarization, 2 h | Potency, µM, usual class: inhibitors | AID 504847 | P11473 | 0.93% of 400,000 active
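VDR–SRC2-3 interaction, FP format. Cmpds 23 nl via pintool, brief spin, 2 h ambient incubation.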
Numbers stand for hits; i = inactive; ? = inconclusive; nt = no result shown; [ ] = dose if it differs, or a comment. Calls follow the shape of the dose curve; as a rule, active = well fitted curve in the direction sought with a large enough effect; inconclusive = small, poorly fitted or top-dose-only effect, or another doubt; inactive = no such curve, though single readings can be large; an effect the other way counts as inactive or inconclusive.

SMILES	GCN5L2 inh	TrxR1 substrate	rTrxR1 inhibitor	GLS inhibitor	Sfp PPTase inh	VDR inh
CCOC(=O)c1[nH]c2ccc(C)cc2c1N=CN(CC)CC	i	i	i	i	i	i
Cc1cc2c(cc1C)C(c1cccc([N+](=O)[O-])c1)CC(=O)N2 (stereo not drawn)	i	i	i	i	i	i
COc1cccc(Nc2ccccc2C(=O)O)c1	i	i	i	i	i	i
O=S(=O)(Nc1ccc(NS(=O)(=O)c2ccccc2)c(Cl)c1)c1ccccc1	nt	i	i	i	nt	i
CN(C)/C=N/c1cc(=O)[nH]c(=O)n1CC1CC1	i	i	i	i	i	i
O=C1CSC(c2ccncc2)N1Cc1ccco1 (stereo not drawn)	i	i	?	i	56µM	i
O=C(N/N=C/c1ccncc1)c1cccc(S(=O)(=O)Nc2ccc(Cl)cc2)c1	i	i	i	i	56.2µM	i
CN(C(=S)NC(=O)CCCOc1ccc(Cl)cc1Cl)c1ccccc1	i	i	i	i	50.1µM	i
CCOc1ccc2nc(N3CCCC(C(=O)NCc4ccccc4OC)C3)sc2c1 (stereo not drawn)	i	i	i	i	nt	i
CCCC(=O)C1=C(O)C(C(=O)OC)C(C)(C)CC1=Nc1ccncc1 (stereo not drawn)	i	i	i	i	i	i
CC(C)(CO)CNC(=O)CCc1nnc(Cc2ccc(-c3ccccc3)cc2)o1	i	i	i	i	i	i
Cc1cccc(N=C2NC(=O)/C(=C/C=C/c3ccco3)S2)c1	i	i	?	i	50.1µM	?
CC1(C)Cc2c(sc(N)c2C#N)C(C)(C)N1	i	i	i	i	18µM	i
COc1ccc(C2/C(=C(\O)c3ccc4c(c3)OCCO4)C(=O)C(=O)N2CCCN(C)C)c(OC)c1 (stereo not drawn)	i	i	10µM	i	i	?
O=C(c1cc(Sc2ccc(Cl)cc2)nc2ccccc12)N1CCN(c2ccccn2)CC1	i	i	i	i	i	i
CCOC(=O)N1CCN(c2c(F)cc3[nH]c(=S)[nH]c3c2Br)CC1	i	i	i	7.08µM	?	?
CC1Sc2ccc(C(=O)NCc3ccccn3)cc2NC1=O (stereo not drawn)	i	i	i	i	nt	79µM
CCOc1ccc(C(=O)NC(=S)Nc2ccc(N3CCCCC3)cc2)cc1[N+](=O)[O-]	i	i	i	i	20µM	?
COc1cc(CC2COC(=O)C2(O)Cc2ccc(O)c(OC)c2)ccc1O (stereo not drawn)	i	i	i	i	i	i
CN(Cc1ccco1)c1cc(-c2ccccc2Cl)ncn1	i	nt	nt	nt	i	45µM
Cc1ccc(NS(=O)(=O)c2ccc(CCC(=O)NC3CC3)cc2)cc1	i	i	i	i	i	i
Cc1cccn2c(=O)c(/C=C(\C#N)c3nc4ccccc4s3)c(Oc3ccc(Br)cc3)nc12	i	i	i	i	nt	79µM
O=C(O)c1cc(N=Nc2ccc(-c3ccc(N=Nc4ccc(O)c(C(=O)O)c4)cc3)cc2)ccc1O	3.2µM	nt	nt	nt	?	13µM
COc1ccc(OC)c(S(=O)(=O)N2CCN(C(=O)c3ccco3)CC2)c1	i	i	i	i	i	i
CC1(C)Cc2c(sc3c2C(=O)N(c2ccccc2)C2=NCCN23)CS1	i	i	i	i	89.1µM	i
SMILES	GCN5L2 inh	TrxR1 substrate	rTrxR1 inhibitor	GLS inhibitor	Sfp PPTase inh	VDR inh
COc1ccc(N(CC(=O)N2CCc3ccccc3C2)S(=O)(=O)c2c(C)[nH]c(=O)[nH]c2=O)cc1	i	i	i	i	i	i
CCOC(=O)C1CCCN(CC(=O)c2ccc(F)cc2)C1 (stereo not drawn)	i	i	i	i	50µM	i
COC(=O)c1ccc(C2C(C#N)=C(N)Oc3cc(N)ccc32)cc1 (stereo not drawn)	i	i	i	i	i	i
CC1CCCCN1CC(=O)Nc1ccc(N2CCCCCC2)cc1 (stereo not drawn)	i	i	i	?	44.7µM	i
COc1ccc(-c2cc(C(=O)Nc3ccc(Cl)cc3Cl)c3ccccc3n2)cc1OC	i	i	i	i	35.5µM	i
O=c1c(O)c(-c2ccc(O)c(O)c2)oc2c(OC3OC(CO)C(O)C(O)C3O)c(O)cc(O)c12 (stereo not drawn)	i	nt	nt	nt	i	?
COc1ccccc1NC(=O)c1c(NCc2sccc2C)sc2c1CCCCC2	i	i	?	i	nt	i
O=C(c1cccc(C(=O)N(c2ccccn2)C2CCCCC2)c1)N(c1ccccn1)C1CCCCC1	i	i	i	i	i	i
Cc1c(C(=O)N2CCCC(C)C2)sc2ncnc(N3CCCCC3C)c12 (stereo not drawn)	i	i	i	i	79µM	i
Cc1ccc(OCc2ccoc2C(=O)O)cc1C	i	i	i	18µM	i	i
CCOc1ccc(-n2c(SCC(=O)N3CCCc4ccccc43)nc3c([nH]c4ccccc43)c2=O)cc1	i	i	i	i	nt	i
NC(=O)c1cccc2c1-c1ccccc1/C2=N/NC(N)=S	i	i	i	i	i	i
COc1cccc(CC(=O)NC2CCCN(Cc3ccccc3F)C2)c1 (stereo not drawn)	i	i	i	i	i	i
COc1cccc2sc(N(C)c3ccccc3)nc12	i	i	i	i	71µM	i
COC(=O)c1sc2ccccc2c1C(=O)OC	i	i	i	i	i	i
O=C(NNc1nc(-c2ccccc2)cs1)c1ccccc1	i	i	i	i	45µM	i
Cc1ccccc1CN1CCC(CNc2ncnc3onc(-c4ccc(F)cc4)c23)CC1	i	i	i	i	nt	i
CCNC(=S)N1CCc2cc(OC)c(OC)cc2C1COc1ccc(OC)cc1 (stereo not drawn)	i	i	i	i	i	i
CCN(CC)c1ccc(S(=O)(=O)N2CCOCC2)cc1NC(=O)COC(=O)/C=C/c1ccc(C)o1	i	i	71µM	i	nt	i
CCOC(=O)C1=C(O)c2ccccc2C(=O)/C1=C\c1ccc(CC)cc1	i	i	10µM	i	2µM	3.5µM
COc1ccc(-n2nnc3c(SCC(=O)Nc4ccc5c(c4)OCCO5)ncnc32)cc1	i	nt	nt	nt	13µM	nt
O=C(NN=Cc1ccc(F)cc1)c1cccc(S(=O)(=O)N2CCCC2)c1	i	i	?	i	nt	i
Cc1ccccc1CS(=O)(=O)c1ncc(Cl)c(C(=O)Nc2nnc(C(C)C)s2)n1	i	i	7.1µM	i	nt	?
Cc1ccc(N2CC(C(=O)Nc3cccc(F)c3)CC2=O)cc1 (stereo not drawn)	i	i	i	i	i	i
CC(=O)N(Cc1cc2cc(C)ccc2[nH]c1=O)c1cccc(C)c1C	i	i[11.4 µM]	i	i	i	i
Cn1c(=O)c(=O)n(C)c2cc(S(=O)(=O)Nc3ccc(OC(F)(F)F)cc3)ccc21	i	i	i	i	i	i
Cc1ccc(-c2c[nH]c(=S)n2-c2ccccc2)cc1	i	i	i	?	20µM	i
Cc1ccccc1NC(=O)NCCCN1CCN(c2ccccc2F)CC1	i	i	i	nt	nt	i
C/C(=N\Nc1cc(C(F)(F)F)ccc1Cl)c1ccncc1	i	i	i	i	i	i
